Results reported in PubChem BioAssay.
Active and inactive are the calls of the source.

Legend:
[1] = target: Albumin (Bos taurus) (UniProt P02769); experiment: bovine serum albumin binders on microarray, profiling panel, artefact control for SMM control protein annotation, biochemical, small-molecule microarray, Alexa647 label, 635/667 nm fluorescence (AID 1118); conditions: BSA-A647 binding, fluorescence 635 nm, higher = more signal;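 note: score merges 667 nm emission intensity and signal-to-noise per printed compound spot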
Chain of Albumin (Bos taurus) (P02769 whole entry, looked up): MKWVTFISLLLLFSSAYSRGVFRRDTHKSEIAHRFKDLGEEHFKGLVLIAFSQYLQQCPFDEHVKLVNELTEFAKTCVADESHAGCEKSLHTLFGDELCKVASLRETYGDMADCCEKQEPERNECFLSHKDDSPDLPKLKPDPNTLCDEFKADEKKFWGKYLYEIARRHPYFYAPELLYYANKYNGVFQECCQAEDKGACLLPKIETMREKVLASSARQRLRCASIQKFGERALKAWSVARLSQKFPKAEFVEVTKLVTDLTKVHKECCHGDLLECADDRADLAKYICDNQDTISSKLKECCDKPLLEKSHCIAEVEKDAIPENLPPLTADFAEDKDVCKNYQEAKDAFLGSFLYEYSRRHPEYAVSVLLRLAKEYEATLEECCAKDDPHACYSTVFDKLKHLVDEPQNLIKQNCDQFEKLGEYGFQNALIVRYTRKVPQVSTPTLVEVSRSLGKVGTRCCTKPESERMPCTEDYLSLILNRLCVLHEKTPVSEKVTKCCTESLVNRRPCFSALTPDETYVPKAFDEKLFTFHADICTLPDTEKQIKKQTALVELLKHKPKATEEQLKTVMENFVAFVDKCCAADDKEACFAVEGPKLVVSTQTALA

[2] = small-molecule microarray binders of probe aXIP, primary screen, biochemical, NeuroSMM set, 635/667 nm fluorescence (AID 1119); conditions: higher = more signal, called active from +8 up or from −8 down;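 note: probe is the protein aXip251-270 applied at 1 µg/mL to compound-printed slides; binding of probe to printed compounds measured as 667 nm fluorescence plus signal to noise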
[3] = small-molecule binders of probe aNOTCH3, primary screen, biochemical, small-molecule microarray, 635/667 nm fluorescence (AID 1120); conditions: higher = more signal;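 note: probe is a biotin-tagged antibody raised against NOTCH3 rather than NOTCH3 protein; score merges spot fluorescence near 667 nm with spot signal to noise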
[4] = small-molecule binders of probe aNOTCH2, primary screen, biochemical, small-molecule microarray, 635/667 nm fluorescence (AID 1121); conditions: higher = more signal;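 note: score merges feature fluorescence read at 667 nm with its signal to noise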
[5] = target: Carbonic anhydrase 2 (Homo sapiens) (UniProt P00918); experiment: CAII small-molecule binders, profiling panel, biochemical, small-molecule microarray, Alexa647-labelled CAII (AID 1122); conditions: CAII-A647 binding fluorescence, higher = more signal
[6] = COS7 lysate on small-molecule microarray, probe aHis, 635 nm (AID 1123); conditions: COS7 cell lysate, fluorescence, higher = more signal;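 note: z-score combines 667nm fluorescence intensity with signal-to-noise per printed compound spot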
[7] = compound binding in COS7 lysate, probe aLAP1, primary screen, cell lysate, small-molecule microarray (AID 1124); conditions: probe aLAP1, fluorescence, higher = more signal;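 note: lysate comes from COS7 cells expressing LAP1 and is applied at 0.3 µg/mL; score merges spot fluorescence near 667 nm with signal-to-noise over triplicate slides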
[8] = system: Sam68 (KHDRBS1); experiment: Sam68 small-molecule binders, primary screen, biochemical, small-molecule microarray, 635 nm fluorescence (AID 1125); conditions: small-molecule microarray binding, higher = more signal;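 note: score merges 667 nm channel intensity with signal to noise over triplicate slides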
[9] = system: Chordin-like protein 2 (CHRDL2); experiment: CHRDL2 small-molecule binders, primary screen, biochemical, small-molecule microarray, 635 nm fluorescence (AID 1126); conditions: small-molecule microarray binding, fluorescence 635 nm; higher = more signal;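 note: printed compound slides probed with Chrdl2 protein at 4 µg/mL for 1 h at 4 C; score merges 667 nm emission intensity with signal to noise over three replicate slides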
[10] = target: Concanavalin-A (Canavalia ensiformis) (UniProt P02866); experiment: ConA small-molecule binders, primary screen, artefact control for SMM control protein annotation, biochemical, small-molecule microarray, Alexa647 label, 635 nm (AID 1127); conditions: ConA-A647 binding fluorescence, higher = more signal;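 note: z combines 667 nm emission intensity with signal-to-noise across three replicate slides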
Chain of Concanavalin-A (Canavalia ensiformis) (P02866 whole entry, looked up): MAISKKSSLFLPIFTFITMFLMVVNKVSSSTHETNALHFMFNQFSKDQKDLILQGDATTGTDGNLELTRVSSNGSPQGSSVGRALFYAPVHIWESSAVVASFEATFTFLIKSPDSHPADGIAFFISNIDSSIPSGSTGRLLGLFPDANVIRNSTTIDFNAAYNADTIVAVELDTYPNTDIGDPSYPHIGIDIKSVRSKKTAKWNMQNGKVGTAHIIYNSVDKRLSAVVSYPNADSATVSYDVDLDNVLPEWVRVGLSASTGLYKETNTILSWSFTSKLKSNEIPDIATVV

Row | SMILES | composite z-score [1] | composite Z-score [2] | composite z-score [3] | composite z-score [4] | composite z-score [5] | composite z-score [6] | composite z-score [7] | composite z-score [8] | composite z-score [9] | composite z-score [10]
1 | C=CCOC(=O)[C@H]1[C@@H]2C(=O)O[C@@H](c3ccccc3)[C@@H](c3ccccc3)N2[C@@H](c2ccc(OCCOC(=O)[C@H]3C[C@H]4C(=O)N[C@@H](CCCCN(C)C)C(=O)N4[C@H]3c3ccc(O)cc3)cc2)[C@]12C(=O)Nc1ccc(I)cc12 | 0.412 | 0.432 (inactive) | 0.282 | -0.0028 | 0.493 | 1.45 | 0.651 | 1.31 | 1.18 | 1.15
2 | C=C(CCCC)/C(=C/C[C@@H](OC(=O)c1ccncc1)c1ccc(OCCO)cc1)c1cc(C(=O)OC)ccc1OC | 0.445 | -0.367 (inactive) | -0.0288 | -0.123 | 0.554 | 0.517 | 0.546 | 1.12 | 0.0685 | 0.249
3 | COCCOC(=O)N1C(=O)[C@@]2(c3ccccc31)[C@H](c1ccc(O)cc1)N1[C@H](c3ccccc3)[C@H](c3ccccc3)OC(=O)[C@H]1[C@@H]2C(=O)Nc1nc2ccccc2s1 | 0.827 | -0.434 (inactive) | 0.351 | -0.0956 | 0.498 | 1.98 | 0.384 | 1.3 | -0.172 | 1.2
4 | CCC(CC)C(O)C1C=CC2C(=O)NC(=O)C2N1Nc1ccccn1 (stereo not given) | 0.958 | -0.248 (inactive) | -0.0219 | -0.0438 | 0.763 | 0.864 | -0.019 | 0.0905 | 0.416 | 0.228
5 | COC(=O)c1c(CC[C@@H](CO)NC(=O)NCCn2cc(C3(O)CCCC3)nn2)oc(C(C)=O)c1C(=O)OC | 0.351 | -0.79 (inactive) | -0.209 | -0.128 | 0.745 | 0.603 | -0.108 | 0.492 | -0.505 | -0.027
6 | CC(C)CNC(=O)[C@@]1(Cc2ccccc2I)c2ccccc2C(=O)N(C2CCCCC2)[C@H]1c1ccc(CO)cc1 | 0.82 | 2.21 (inactive) | -0.139 | -0.0432 | 0.619 | 2.1 | 2.06 | 0.342 | 0.133 | 0.565
7 | COCC(=C=CC[C@@H](O)c1cccc(OCCO)c1)C[C@@H](O)c1ccccn1 | 0.254 | 0.745 (inactive) | 0.0979 | -0.14 | 0.744 | 0.486 | 1.73 | 0.338 | 0.188 | 0.218
8 | C=C(CC1([C@@H](NP(=O)(c2ccccc2)c2ccccc2)[C@H]2C[C@@H]2CCCC)CC1)c1ccccc1 | 0.844 | 0.121 (inactive) | 0.335 | 0.17 | 0.252 | 2.67 | -0.293 | 1.14 | -0.874 | 0.546
9 | C=CCN1C(=O)[C@]2(O[C@H](CCn3cc([C@H](O)c4ccccc4)nn3)[C@@H]([Si](C)(C)c3ccc(OC)cc3)[C@@H]2C)c2cc(N3CCC3=O)ccc21 | 0.621 | 0.156 (inactive) | -0.226 | -0.0826 | 0.337 | 0.855 | 0.407 | 0.564 | 0.587 | 0.882
10 | C=CCNC(=O)[C@@H]1[C@H]2C(=O)O[C@H](c3ccccc3)[C@H](c3ccccc3)N2[C@H](c2ccccc2OCCO)[C@@]12C(=O)N(C(=O)OCCOC)c1ccccc12 | 0.236 | 0.318 (inactive) | 0.492 | -0.0878 | 0.395 | 0.938 | 0.594 | 1.31 | 0.66 | 1.16
11 | [N-]=[N+]=Nc1ccccc1[C@H]1OC(c2ccc(OCCCO)cc2)=N[C@@]1(CCS(=O)(=O)c1ccccc1)C(N)=O | 0.485 | 0.211 (inactive) | 0.264 | 0.113 | 0.795 | 1.43 | 0.469 | 1.22 | 0.0869 | 0.868
12 | [N-]=[N+]=Nc1ccccc1[C@@H]1OC(c2ccc(OCCCO)cc2)=N[C@]1(Cc1ccccc1)C(=O)N1CCOCC1 | 0.309 | -0.174 (inactive) | 0.619 | 0.0117 | 0.312 | 2.23 | 0.115 | 1.31 | 0.0383 | 1.09
13 | [N-]=[N+]=Nc1ccccc1[C@H]1OC(c2ccc(OCCCO)cc2)=N[C@@]1(CCS(=O)(=O)c1ccccc1)C(=O)NCC(O)CO (stereo not given in full) | 0.876 | -0.0683 (inactive) | 0.102 | -0.0984 | 0.718 | 3.02 | 0.261 | 1.33 | -0.907 | 0.833
14 | O=C(NC1CC1)[C@@H]1c2ccccc2C(=O)N(Cc2ccccc2Cl)[C@H]1c1ccc(CO)cc1 | -0.243 | 0.0965 (inactive) | 0.0765 | -0.0411 | 0.633 | 2.33 | 0.108 | 1.33 | 0.516 | 1.02
15 | Cc1nc2cc(Br)ccc2c(=O)o1 | 0.367 | 0.239 (inactive) | -0.013 | -0.124 | 0.633 | 0.495 | 0.108 | 0.384 | 0.126 | 0.724
16 | CCCC[C@@H]1C[C@H]1[C@@H](NC(=O)C(C)(C)C)c1ccc(C(F)(F)F)cc1 | 0.315 | -0.414 (inactive) | -0.222 | -0.0986 | 0.289 | 0.834 | 0.0265 | -0.305 | -2.05 | -0.0101
17 | C=C[C@@H](COC(=O)OC(C)(C)C)N(Cc1ccc(OC)cc1)S(=O)(=O)c1ccc(Br)cc1 | -0.0125 | 0.342 (inactive) | 0.185 | -0.154 | -0.0303 | 0.456 | -0.024 | 0.828 | 0.708 | 0.802

Row | SMILES | composite z-score [1] | composite Z-score [2] | composite z-score [3] | composite z-score [4] | composite z-score [5] | composite z-score [6] | composite z-score [7] | composite z-score [8] | composite z-score [9] | composite z-score [10]
18 | COC(=O)[C@@]1(Cc2ccc(OC)cc2)[C@H]2c3cc(C(=O)N(C)C)n(Cc4ccccn4)c3C[C@H]2CN1C(=O)c1ccccc1 | 0.972 | 0.655 (inactive) | 0.0674 | 0.293 | 0.89 | 3.14 | 1.03 | -0.0453 | -0.855 | -0.0204
19 | COCCOC(=O)N1C(=O)[C@@]2(c3cc(C#CCC(C(=O)OC)C(=O)OC)ccc31)[C@H](c1ccccc1OCCO)N1[C@H](c3ccccc3)[C@H](c3ccccc3)OC(=O)[C@H]1[C@@H]2C(=O)NC[C@H](O)c1ccccc1 | -0.841 | 0.577 (inactive) | 0.164 | 0.0568 | 0.483 | 1.47 | 0.412 | 1.3 | 0.972 | 1.16
20 | CC(C)C[C@@H]1NC(=O)[C@@H]2C[C@H](C(=O)O)[C@H](c3cccc(OCCO)c3)N2C1=O | -0.494 | -0.303 (inactive) | -0.204 | -0.164 | 0.673 | 1.78 | 0.283 | -0.0754 | 0.707 | 0.684
21 | COc1ccc(-c2cc3c(c(-c4ccc(Oc5ccccc5)cc4)n2)[Si](C(C)C)(C(C)C)OC3)cn1 | -0.344 | -0.108 (inactive) | -0.0311 | -0.132 | -0.163 | 0.0687 | -0.232 | -0.0667 | -0.0581 | 0.478
22 | C=CCC(OC(C)=O)[C@@H]1[C@@H](N(Cc2ccc(-c3cccc(C(F)(F)F)c3)o2)C(=O)c2ccc(C)cc2)c2cc(OCCCO)ccc2N1C(=O)Cc1ccc2ccccc2c1 (stereo not given in full) | -0.257 | 0.421 (inactive) | -0.0702 | -0.153 | -0.253 | -0.275 | -0.472 | -2.05 | 0.264 | -0.594
23 | O=C1N[C@@H](Cc2ccccc2)C(=O)N2[C@@H]1C[C@@H](C(=O)O)[C@H]2c1cccc(OCCO)c1 | 0.0429 | 0.108 (inactive) | -0.0362 | -0.124 | 0.733 | 0.514 | 0.256 | 1.22 | 0.992 | 0.311
24 | C=CC[C@]1(C(=O)NCCCOC)N=C(c2ccc(OCCCO)cc2)O[C@H]1c1ccccc1CN=[N+]=[N-] | 0.782 | 0.571 (inactive) | 0.119 | -0.0013 | 0.748 | 2.59 | 0.298 | 1.14 | -0.257 | 0.983
25 | O=C(c1ccccc1)N1C(=O)[C@@]2(Cc3ccccc31)N=C(c1ccc(OCCCO)cc1)O[C@H]2c1ccccc1 | -0.85 | 0.718 (inactive) | 0.33 | 0.14 | 0.575 | 2.41 | 1.22 | 1.31 | 0.897 | 1.14
26 | CC1CC/C=C\[C@H]2OC34C=CCN(C(C)(C)C)C(=O)[C@H]3N(CCO)C(=O)[C@@H]4C2C(=O)O1 (stereo not given in full) | 0.922 | 0.108 (inactive) | -0.341 | -0.148 | 0.917 | 1.08 | 1.41 | -0.719 | -1.31 | -2.33
27 | CO[C@H]1O[C@H](CO)[C@@H](OC(=O)Nc2ccc(C(F)(F)F)cc2)[C@H](OC(=O)Nc2ccc3c(c2)OCO3)[C@@H]1OC(=O)Nc1ccc2c(c1)OCO2 | 0.835 | -0.279 (inactive) | 0.149 | -0.164 | 0.238 | 1.83 | 0.579 | 1.33 | 0.0643 | 1.14
28 | COc1cc(NN2C(C(O)c3ccco3)C=CC3C(=O)N(c4ccccc4)C(=O)C32)cc(OC)c1OC (stereo not given) | 0.877 | 0.32 (inactive) | -0.0328 | -0.139 | 0.574 | 1.13 | 0.166 | 0.203 | -0.776 | 0.498
29 | CCC[C@@H]1C[C@@]1(CCC)[C@@H](NS(=O)(=O)c1cccc2cccnc12)c1ccc(Cl)cc1 | 0.659 | -0.421 (inactive) | 0.0496 | -0.106 | 0.457 | 1.81 | -0.119 | 0.403 | -0.955 | 0.492
30 | C=CCNC(=O)[C@H]1[C@@H]2C(=O)O[C@@H](c3ccccc3)[C@@H](c3ccccc3)N2[C@@H](c2ccccc2OCCO)[C@]12C(=O)Nc1ccc(C#CCCO)cc12 | -0.066 | 0.313 (inactive) | -0.214 | -0.137 | 0.423 | 1.06 | 0.0894 | -0.0891 | -0.0022 | 0.801
31 | COc1ccc([C@H]2OC[C@@H]3C[C@@H](Cc4ccccc4)C(=O)N32)cc1 | -0.127 | 0.584 (inactive) | 0.111 | -0.164 | 0.796 | 0.39 | -0.123 | 0.338 | 0.377 | 0.143
32 | CC[C@@H]1C=C(C(=O)O)[C@H](c2ccc(Br)cc2)N1S(=O)(=O)c1ccc(C)cc1 | 0.66 | 0.142 (inactive) | 0.167 | -0.0649 | 0.709 | 2.01 | 0.98 | 0.93 | 0.173 | 0.882
33 | C=CCN1C(=O)[C@@]2(Cc3ccccc31)N=C(c1ccc(OCCCO)cc1)O[C@H]2c1ccccc1 | -0.519 | 0.302 (inactive) | 0.307 | 0.125 | 0.401 | 2.8 | 0.843 | 1.17 | 0.885 | 1.17
